Results on one molecule are retold here after ChEMBL document CHEMBL2218924, “A broad activity screen in support of a chemogenomic map for kinase signalling research and drug discovery” (Biochem J, 2013).

For assay [1], the target named is T1, Ephrin type-A receptor 3 (Homo sapiens) (UniProt P29320).
T1 sequence (whole entry): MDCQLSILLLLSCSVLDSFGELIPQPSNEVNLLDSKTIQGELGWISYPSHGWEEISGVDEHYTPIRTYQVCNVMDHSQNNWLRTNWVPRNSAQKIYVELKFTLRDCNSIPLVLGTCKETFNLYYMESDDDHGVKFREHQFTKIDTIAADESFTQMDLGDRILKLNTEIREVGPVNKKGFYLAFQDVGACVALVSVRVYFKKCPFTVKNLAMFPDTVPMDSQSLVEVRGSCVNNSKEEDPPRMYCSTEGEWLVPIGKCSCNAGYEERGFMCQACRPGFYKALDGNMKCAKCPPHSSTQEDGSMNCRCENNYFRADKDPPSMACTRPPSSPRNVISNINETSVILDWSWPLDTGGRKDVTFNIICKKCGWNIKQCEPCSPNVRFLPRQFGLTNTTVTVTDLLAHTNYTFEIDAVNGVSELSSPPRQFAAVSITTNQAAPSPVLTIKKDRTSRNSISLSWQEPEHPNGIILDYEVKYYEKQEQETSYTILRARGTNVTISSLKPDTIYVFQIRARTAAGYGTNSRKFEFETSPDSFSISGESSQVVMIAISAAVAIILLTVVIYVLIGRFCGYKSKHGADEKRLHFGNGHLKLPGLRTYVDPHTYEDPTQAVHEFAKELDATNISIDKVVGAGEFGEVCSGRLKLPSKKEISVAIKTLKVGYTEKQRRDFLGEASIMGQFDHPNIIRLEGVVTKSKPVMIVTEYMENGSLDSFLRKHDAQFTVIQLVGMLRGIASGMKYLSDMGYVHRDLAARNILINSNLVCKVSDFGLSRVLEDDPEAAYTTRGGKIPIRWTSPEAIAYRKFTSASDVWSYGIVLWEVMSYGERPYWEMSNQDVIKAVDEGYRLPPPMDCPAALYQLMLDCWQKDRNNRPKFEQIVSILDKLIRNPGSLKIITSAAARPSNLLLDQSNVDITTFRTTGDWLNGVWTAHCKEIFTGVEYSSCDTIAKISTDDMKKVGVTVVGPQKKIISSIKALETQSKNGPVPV
Particulars: at 10 µM.

For assay [2], the target named is Ephrin type-A receptor 4 (Homo sapiens) (UniProt P54764). Particulars: at 1 µM.
For assay [3] the target is unchanged. The conditions noted are these: at 10 µM.
Assay [4] has as its target Ephrin type-A receptor 5 (Homo sapiens) (UniProt P54756). The conditions noted are these: at 1 µM.
Assay [5] shares this target. The conditions noted are these: at 10 µM.
The target of assay [6] is Ephrin type-A receptor 7 (Homo sapiens) (UniProt Q15375). The conditions noted are these: at 10 µM.
In assay [7] the target is T2, Ephrin type-A receptor 8 (Homo sapiens) (UniProt P29322).
T2 sequence (whole entry): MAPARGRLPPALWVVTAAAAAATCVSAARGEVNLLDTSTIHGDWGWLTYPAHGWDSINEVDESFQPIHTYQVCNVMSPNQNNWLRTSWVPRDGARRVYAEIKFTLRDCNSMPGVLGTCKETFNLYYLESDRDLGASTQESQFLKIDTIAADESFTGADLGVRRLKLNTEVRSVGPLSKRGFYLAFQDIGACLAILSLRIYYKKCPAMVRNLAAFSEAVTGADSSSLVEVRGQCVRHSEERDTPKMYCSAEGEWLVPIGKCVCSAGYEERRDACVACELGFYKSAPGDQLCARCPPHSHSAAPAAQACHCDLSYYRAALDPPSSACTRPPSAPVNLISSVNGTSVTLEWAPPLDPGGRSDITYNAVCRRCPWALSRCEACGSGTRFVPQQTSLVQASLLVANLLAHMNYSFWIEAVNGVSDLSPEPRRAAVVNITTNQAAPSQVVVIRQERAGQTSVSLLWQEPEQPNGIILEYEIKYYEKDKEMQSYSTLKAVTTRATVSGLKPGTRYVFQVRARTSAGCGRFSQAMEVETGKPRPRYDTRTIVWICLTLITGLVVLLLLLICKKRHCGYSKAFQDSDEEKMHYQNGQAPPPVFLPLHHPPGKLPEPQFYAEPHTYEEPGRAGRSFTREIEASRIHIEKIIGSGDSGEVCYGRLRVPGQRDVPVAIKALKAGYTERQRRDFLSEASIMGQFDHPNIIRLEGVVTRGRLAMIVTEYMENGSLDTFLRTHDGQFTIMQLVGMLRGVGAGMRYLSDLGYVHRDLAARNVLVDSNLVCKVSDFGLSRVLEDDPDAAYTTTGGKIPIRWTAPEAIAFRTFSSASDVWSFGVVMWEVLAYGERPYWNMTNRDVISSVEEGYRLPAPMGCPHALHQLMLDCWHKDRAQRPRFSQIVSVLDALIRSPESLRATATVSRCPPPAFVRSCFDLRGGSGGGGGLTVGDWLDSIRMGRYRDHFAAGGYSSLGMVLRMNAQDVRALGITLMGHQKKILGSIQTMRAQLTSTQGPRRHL
The conditions noted are these: at 1 µM.

Assay [8] addresses T3, Ephrin type-B receptor 1 (Homo sapiens) (UniProt P54762).
T3 sequence (whole entry): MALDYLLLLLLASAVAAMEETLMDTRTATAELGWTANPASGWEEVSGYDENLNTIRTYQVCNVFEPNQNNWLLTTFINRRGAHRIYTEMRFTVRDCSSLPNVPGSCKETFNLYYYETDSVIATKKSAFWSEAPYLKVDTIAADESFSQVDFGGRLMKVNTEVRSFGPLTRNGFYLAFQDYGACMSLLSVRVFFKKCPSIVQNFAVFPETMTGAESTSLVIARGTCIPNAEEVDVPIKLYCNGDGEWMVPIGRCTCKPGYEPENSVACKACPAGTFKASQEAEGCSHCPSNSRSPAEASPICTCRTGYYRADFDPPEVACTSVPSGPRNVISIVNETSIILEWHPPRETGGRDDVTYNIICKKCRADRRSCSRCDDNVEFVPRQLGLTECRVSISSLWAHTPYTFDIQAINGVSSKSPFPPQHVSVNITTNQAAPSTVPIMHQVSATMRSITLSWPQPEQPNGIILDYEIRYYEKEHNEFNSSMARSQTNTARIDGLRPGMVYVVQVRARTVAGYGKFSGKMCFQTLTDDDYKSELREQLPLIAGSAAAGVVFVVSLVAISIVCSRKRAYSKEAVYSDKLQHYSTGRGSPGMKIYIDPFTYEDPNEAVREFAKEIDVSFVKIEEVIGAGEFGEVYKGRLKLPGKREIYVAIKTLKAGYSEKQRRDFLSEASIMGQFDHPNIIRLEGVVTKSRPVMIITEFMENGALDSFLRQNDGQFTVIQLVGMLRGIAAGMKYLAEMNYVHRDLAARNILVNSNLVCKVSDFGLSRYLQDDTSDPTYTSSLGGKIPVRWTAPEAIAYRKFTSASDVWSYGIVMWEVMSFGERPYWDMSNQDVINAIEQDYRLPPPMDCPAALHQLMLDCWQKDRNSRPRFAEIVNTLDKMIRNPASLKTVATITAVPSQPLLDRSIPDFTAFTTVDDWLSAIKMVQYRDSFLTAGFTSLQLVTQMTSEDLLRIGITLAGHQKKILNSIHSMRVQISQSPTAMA
Particulars: at 1 µM.

The target in assay [9] is T3, Ephrin type-B receptor 1 (Homo sapiens). Particulars: at 10 µM.

Chain of Ephrin type-A receptor 4 (Homo sapiens) (P54764 whole entry): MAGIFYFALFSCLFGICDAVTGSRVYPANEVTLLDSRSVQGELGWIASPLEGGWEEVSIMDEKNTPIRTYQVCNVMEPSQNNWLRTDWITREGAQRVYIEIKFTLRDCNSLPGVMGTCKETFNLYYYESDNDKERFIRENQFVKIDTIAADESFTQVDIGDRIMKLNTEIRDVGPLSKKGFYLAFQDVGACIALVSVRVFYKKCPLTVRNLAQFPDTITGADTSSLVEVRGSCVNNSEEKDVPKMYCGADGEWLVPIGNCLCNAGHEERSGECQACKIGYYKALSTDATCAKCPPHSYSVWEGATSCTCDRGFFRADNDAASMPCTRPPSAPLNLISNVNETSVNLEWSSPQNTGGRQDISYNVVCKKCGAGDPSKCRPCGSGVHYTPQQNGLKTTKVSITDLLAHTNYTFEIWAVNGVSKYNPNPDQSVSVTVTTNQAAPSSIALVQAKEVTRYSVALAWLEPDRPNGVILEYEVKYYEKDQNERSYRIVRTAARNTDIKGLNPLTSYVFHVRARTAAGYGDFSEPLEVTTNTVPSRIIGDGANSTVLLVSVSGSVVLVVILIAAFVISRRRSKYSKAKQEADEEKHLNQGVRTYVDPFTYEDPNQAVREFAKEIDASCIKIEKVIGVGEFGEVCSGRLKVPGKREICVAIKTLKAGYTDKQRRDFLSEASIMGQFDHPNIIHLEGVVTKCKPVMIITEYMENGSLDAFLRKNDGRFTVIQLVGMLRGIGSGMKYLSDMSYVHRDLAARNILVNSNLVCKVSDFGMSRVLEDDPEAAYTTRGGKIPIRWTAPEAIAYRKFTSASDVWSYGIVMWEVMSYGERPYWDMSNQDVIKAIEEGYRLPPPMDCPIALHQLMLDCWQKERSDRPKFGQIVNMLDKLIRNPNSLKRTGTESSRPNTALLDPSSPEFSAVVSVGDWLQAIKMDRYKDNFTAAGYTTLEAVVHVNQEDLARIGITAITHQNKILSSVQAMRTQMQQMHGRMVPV
Chain of Ephrin type-A receptor 5 (Homo sapiens) (P54756 whole entry): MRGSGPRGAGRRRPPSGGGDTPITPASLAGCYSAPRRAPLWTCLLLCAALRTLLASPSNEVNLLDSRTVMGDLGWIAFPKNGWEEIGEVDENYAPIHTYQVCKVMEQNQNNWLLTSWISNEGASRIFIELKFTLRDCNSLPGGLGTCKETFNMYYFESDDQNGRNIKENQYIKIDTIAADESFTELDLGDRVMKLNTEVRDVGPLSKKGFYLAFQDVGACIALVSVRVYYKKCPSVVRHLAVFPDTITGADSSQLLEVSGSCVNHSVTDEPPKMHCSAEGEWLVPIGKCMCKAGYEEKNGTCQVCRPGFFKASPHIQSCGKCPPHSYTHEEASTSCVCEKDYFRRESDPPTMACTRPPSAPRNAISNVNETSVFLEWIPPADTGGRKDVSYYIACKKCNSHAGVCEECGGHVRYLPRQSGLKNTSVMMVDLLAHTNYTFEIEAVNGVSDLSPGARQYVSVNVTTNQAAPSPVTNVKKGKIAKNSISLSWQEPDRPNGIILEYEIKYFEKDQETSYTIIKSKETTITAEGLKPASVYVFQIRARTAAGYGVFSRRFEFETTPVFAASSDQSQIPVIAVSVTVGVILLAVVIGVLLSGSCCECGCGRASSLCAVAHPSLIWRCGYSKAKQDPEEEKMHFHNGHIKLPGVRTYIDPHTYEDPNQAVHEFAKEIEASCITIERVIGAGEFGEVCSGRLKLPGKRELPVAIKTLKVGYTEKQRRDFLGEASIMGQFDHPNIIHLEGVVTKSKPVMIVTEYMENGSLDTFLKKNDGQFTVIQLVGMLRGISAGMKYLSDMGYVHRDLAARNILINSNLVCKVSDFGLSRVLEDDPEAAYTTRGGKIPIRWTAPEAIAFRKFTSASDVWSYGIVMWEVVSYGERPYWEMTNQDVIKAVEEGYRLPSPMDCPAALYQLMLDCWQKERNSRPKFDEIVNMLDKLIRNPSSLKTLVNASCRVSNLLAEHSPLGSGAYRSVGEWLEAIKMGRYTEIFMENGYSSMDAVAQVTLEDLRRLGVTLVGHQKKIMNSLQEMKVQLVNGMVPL
Chain of Ephrin type-A receptor 7 (Homo sapiens) (Q15375 28-998 limits assumed): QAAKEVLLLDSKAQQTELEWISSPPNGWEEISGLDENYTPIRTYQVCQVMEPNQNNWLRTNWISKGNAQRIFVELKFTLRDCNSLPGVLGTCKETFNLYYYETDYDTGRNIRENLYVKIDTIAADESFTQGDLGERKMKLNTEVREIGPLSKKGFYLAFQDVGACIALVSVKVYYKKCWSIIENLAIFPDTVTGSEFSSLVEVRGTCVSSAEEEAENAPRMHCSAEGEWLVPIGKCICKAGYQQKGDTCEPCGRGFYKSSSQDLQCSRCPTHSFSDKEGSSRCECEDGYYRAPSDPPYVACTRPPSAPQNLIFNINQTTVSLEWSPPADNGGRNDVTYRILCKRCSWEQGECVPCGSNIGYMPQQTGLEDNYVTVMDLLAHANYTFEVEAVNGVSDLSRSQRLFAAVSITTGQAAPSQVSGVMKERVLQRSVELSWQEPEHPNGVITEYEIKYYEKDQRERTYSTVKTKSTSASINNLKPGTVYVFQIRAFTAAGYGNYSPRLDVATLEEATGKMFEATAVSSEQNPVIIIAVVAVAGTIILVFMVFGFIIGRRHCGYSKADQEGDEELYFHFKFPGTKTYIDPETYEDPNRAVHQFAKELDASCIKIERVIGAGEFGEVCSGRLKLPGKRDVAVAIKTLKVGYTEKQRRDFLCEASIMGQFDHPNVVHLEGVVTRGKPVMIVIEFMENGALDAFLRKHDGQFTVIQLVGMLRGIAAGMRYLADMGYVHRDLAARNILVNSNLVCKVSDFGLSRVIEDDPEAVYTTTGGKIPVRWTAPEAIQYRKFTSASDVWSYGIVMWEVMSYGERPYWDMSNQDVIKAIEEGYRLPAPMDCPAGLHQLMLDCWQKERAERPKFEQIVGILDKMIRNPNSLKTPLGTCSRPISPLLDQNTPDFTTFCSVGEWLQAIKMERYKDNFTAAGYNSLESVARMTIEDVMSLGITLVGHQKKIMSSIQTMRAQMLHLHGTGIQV

The residual activity is the signal under treatment as a percentage of the control signal. Consider `O=[N+]([O-])c1ccc(-c2nc(-c3ccc(F)cc3)c(-c3ccncc3)[nH]2)cc1`, for which the residual activity was 90% in [1]; 105% in assay [2]; 107% in [3]; 100% in [4]; 94% in assay [5]; 101% in assay [6]. In addition, the residual activity came to 93% in assay [7], 103% in [8] and 94% in [9].
